Assay results: PubChem BioAssay AID1778 (Sanford-Burnham Center for Chemical Genomics, 2009)
Among all 290,000 compounds or so, about 260 (0.09%) were called active. Cut-off read from the data, not from the text of the source: active = inhibition above about 50%; inactive = the rest. Only a selection was taken, and actives are over-represented in it overall. Potency and affinity values are given separately.

Target: Kappa-type opioid receptor (Homo sapiens) (UniProt P41145)
Test: KOR antagonists, beta-arrestin recruitment, cell-based, luminescence, uHTS (AID 1778)
Conditions: antagonist mode, active compounds read high; at 10 µM unless noted

Chain of Kappa-type opioid receptor (Homo sapiens) (P41145 whole entry, looked up): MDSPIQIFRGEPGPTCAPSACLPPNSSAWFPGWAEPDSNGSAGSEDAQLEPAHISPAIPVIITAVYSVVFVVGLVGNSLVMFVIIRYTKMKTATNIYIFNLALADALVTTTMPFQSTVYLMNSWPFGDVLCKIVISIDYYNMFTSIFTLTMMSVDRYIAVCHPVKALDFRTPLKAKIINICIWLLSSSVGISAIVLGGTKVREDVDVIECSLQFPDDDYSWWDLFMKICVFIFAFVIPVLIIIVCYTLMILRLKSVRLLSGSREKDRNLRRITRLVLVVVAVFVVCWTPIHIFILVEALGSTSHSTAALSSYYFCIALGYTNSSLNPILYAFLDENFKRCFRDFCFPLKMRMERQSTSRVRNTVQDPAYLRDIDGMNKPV

SMILES | inhibition
C/C(=N\Nc1ccc(Cl)cc1)c1ccccn1 | 1.2% (inactive)
O=C(OCCCOc1ccc(F)cc1)c1ccc(O)cc1O | -20.5% (inactive)
O=C1CC(C2CCCO2)C(=O)N1c1ccc(Cl)c(Cl)c1 (configuration not stated) | -15.9% [at 20 µM] (inactive)
CCCc1ccc2oc(C(=O)N(C)CCn3ccnc3C)c(C)c2c1 | -19.1% [at 20 µM] (inactive)
CN(C)CC(CCC(CN(C)C)C(=O)c1ccccc1)C(=O)c1ccccc1 (configuration not stated) | 83.9% (active)
CCc1ccc(N(CC(=O)NC)S(C)(=O)=O)cc1 | 9.3% (inactive)
O=C(Nc1nnc(C2=COCCO2)o1)c1cccc(C(F)(F)F)c1 | 16% (inactive)
CCCCOc1ccc(C(=O)NNC(=S)NC(=O)CC)cc1 | 26.3% (inactive)
Oc1ccccc1N=Nc1nc(-c2ccccc2)c(-c2ccccc2)[nH]1 | 33.6% (inactive)
CNC(=S)N1N=C(c2ccc(C)cc2)CC1c1ccc(N(C)C)cc1 (configuration not stated) | 7.7% (inactive)
Oc1ccc(/C=N/Nc2ccnc3cc(Cl)ccc23)c(O)c1 | 3.8% (inactive)
CC1CCN(CC(=O)Nc2ccccc2Sc2ccccc2)CC1 | -8% (inactive)
COCc1nnc(NC(=O)CCCOc2ccccc2OC)s1 | -4.2% (inactive)
Oc1ccc(N=Nc2ccc3c(c2)OCCO3)c2cccnc12 | 68.5% (active)
CC(/C=N/n1c(-c2ccc(Cl)cc2)n[nH]c1=S)=C\c1ccco1 | -13.3% (inactive)
CCN(CC)CCCN=Cc1c(-c2ccccc2)[nH]n(-c2nc3ccccc3s2)c1=O | 2.1% (inactive)
COc1ccc(C(NC(=O)c2ccc(=O)[nH]c2)C(=O)Nc2ccc(C(C)C)cc2)cc1 (configuration not stated) | -5% (inactive)
C=CCNC(=S)N/N=C(\C)c1cccnc1 | 3.5% (inactive)
O=C1CC(Cc2ccccc2)C(=O)N1CCCn1ccnc1 (configuration not stated) | -24.1% (inactive)
COc1cc2c(cc1OC)C1(CCCC1)CNC2c1ccc([N+](=O)[O-])cc1 (configuration not stated) | -8.4% (inactive)
C/C(=N\NC(=O)c1ccccn1)c1ccc(Cl)cc1 | -13.1% (inactive)

SMILES | inhibition
COc1cc(CNS(=O)(=O)c2ccc3c(c2)CC(C)N3C(=O)C2CCC2)cc(OC)c1OC (configuration not stated) | -10.7% (inactive)
COc1ccc(C(=O)/C=C/C(=O)N(CC(=O)NC2CCCCC2)CC2CCCO2)c(O)c1 (configuration not stated) | 82.5% (active)
N#CC(C#N)=C1C=CC=CN1/C(=C\c1ccccc1Cl)C(=O)c1ccccc1 | 26.8% (inactive)
Oc1ccc(N=Nc2ccc3c(c2)OCCO3)c(O)c1 | 34.9% (inactive)
Cn1c(=O)[nH]c(=O)c2c1nc(NCCN)n2CCOc1ccccc1 | -30.9% [at 20 µM] (inactive)
O=C(NNC(=O)c1ccccc1[N+](=O)[O-])c1ccccn1 | -1.3% [at 20 µM] (inactive)
Cc1ccc(NC(=S)NCCN2CCOCC2)cc1C | 16.7% (inactive)
CC(=O)/C(=N\Nc1ccccc1)Sc1cccc2cccnc12 | 13.9% (inactive)
O=C(CC1C(=O)NCCN1Cc1ccccc1C(F)(F)F)NCCc1ccccn1 (configuration not stated) | -9.9% [at 20 µM] (inactive)
O=Nc1ccc(O)c2ncccc12 | 7.2% (inactive)
Cc1cccc(Nc2nc(N)c([N+](=O)[O-])c(N3CC(C)CC(C)C3)n2)c1 (configuration not stated) | -15% (inactive)
COc1ccc(N2CCN(C(=S)NC(=O)c3cccs3)CC2)c([N+](=O)[O-])c1 | 4.6% (inactive)
COc1ccc(NC(=O)c2ccc(CN(c3cc(Cl)ccc3C)S(=O)(=O)c3ccccc3)cc2)cc1OC | -2.5% (inactive)
Cc1ccc2nc(-c3ccccn3)[nH]c2c1 | -33.9% [at 20 µM] (inactive)
Cc1ccc(S(=O)(=O)Nc2cccc3ncccc23)s1 | 107% (active)
O=[N+]([O-])c1ccc2nc(-c3ccccc3)cc(-c3ccccc3)c2c1 | 14.3% (inactive)
CCOc1ccc(-c2nc(C#N)c(NCC3CCCO3)o2)cc1 (configuration not stated) | 10.1% (inactive)
O=C(Oc1cccc2cccnc12)c1cccc([N+](=O)[O-])c1 | -16.3% [at 20 µM] (inactive)
Fc1ccccc1-c1nc(-c2cnccc2C(F)(F)F)no1 | 11.7% (inactive)
CCC(=O)Nc1ccc(NC(=O)c2cccc3ccccc23)cc1 | -36.8% [at 20 µM] (inactive)
CCC(C(=O)NCc1cccs1)n1nc(C)n2c(cc3occc32)c1=O (configuration not stated) | -9.9% (inactive)

SMILES | inhibition
O=C(Nc1nnc(-c2ccc3c(c2)OCCO3)o1)c1ccc(Cc2ccccc2)cc1 | 51.8% (active)
C#CCOCCOCCOCCNc1nc(N2CCN(C(=O)C(Cc3ccc(O)cc3)n3cc(C(N)CC(C)C)nn3)CC2)nc(N2CCN(C(=O)C(Cc3cc4ccccc4[nH]3)n3cc(C(N)Cc4ccc(O)cc4)nn3)CC2)n1 (configuration not stated) | 12% (inactive)
Oc1c(CN2CCN(c3ccccc3)CC2)cc(Br)c2cccnc12 | 64% (active)
C/C(=N/NC(=O)c1ccccn1)c1ccncc1 | -12.4% (inactive)
C#CCOCCOCCOCCNc1nc(N2CCN(C(=O)[C@H](C)n3cc(CCCN=C(N)N)nn3)CC2)nc(N2CCN(C(=O)[C@H](CCCCN)n3cc(CCCC)nn3)CC2)n1 | -17.1% (inactive)
C/C(=N\Nc1nc(Cl)c(Cl)cc1Cl)c1ccc(S(=O)(=O)NCc2ccco2)cc1 | -56.4% (inactive)
COc1ccc(CNC(=O)c2ccc(CN3CCOCC3)cc2)cc1 | -18.5% (inactive)
COc1ccc(C(=O)/C=C/C(=O)N(Cc2ccc(F)cc2)C(C(=O)NC2CCCCC2)c2ccncc2)c(O)c1 (configuration not stated) | 6.8% (inactive)
CCOc1ccc(S(=O)(=O)N(C)CC(=O)NCc2ccco2)cc1 | 5% (inactive)
COc1ccccc1N1CCN(C(=O)c2cnn3cccnc23)CC1 | 24.4% (inactive)
C/C(=N/NC(=O)CNC(=O)c1ccccn1)c1ccc([N+](=O)[O-])cc1 | 6.2% (inactive)
CCc1nnc(NC(=O)c2ccc(-c3ccccc3F)o2)s1 | -18.1% (inactive)
O=C(CO/N=C1\CCCc2nonc21)Nc1ccc(Br)cc1 | 24.7% (inactive)
c1coc(CN=C2NC(=NCc3ccco3)c3ccccc32)c1 | -31.2% (inactive)
CC(CCc1ccccc1)NC(=O)c1ccc(NC(=O)c2ccc(Cl)cc2Cl)cc1 (configuration not stated) | 26.3% (inactive)
CCC1CCCCN1CCCNC(=O)c1csc2c1CCCCC2 (configuration not stated) | -8.9% (inactive)
CC(=O)Nc1ccc(S(=O)(=O)NC2(C(F)(F)F)C(=O)Nc3c2c(=O)[nH]c(=O)n3Cc2ccco2)cc1 (configuration not stated) | 16.3% (inactive)
C/C(=N\NC(=O)c1cc(-c2cccs2)nc2ccccc12)c1ccccn1 | 75.1% (active)
COc1ccc(C(=O)/C=C/C(=O)N(CC(=O)NC2CCCCC2)Cc2cccs2)c(O)c1 | 26.6% (inactive)
Cc1ccc(NS(=O)(=O)c2cccc3cccnc23)c(Cl)c1 | 19.4% (inactive)
